The text below walks through data of PubChem BioAssay (NCATS).

Records with an inconclusive call do not appear. Where a call stands in place of a potency, no number is given. Active and inactive are the calls of the source. Calls follow the shape of the dose curve; as a rule, active = well fitted curve in the direction sought with a large enough effect; inconclusive = small, poorly fitted or top-dose-only effect, or another doubt; inactive = no such curve, though single readings can be large; an effect the other way counts as inactive or inconclusive.
Also: nearly all actives have a fitted effect of over 70% in size.
Potency is read from the fitted curve at half-maximal effect.

One assay in a line: Primary qHTS for inhibitors of nuclear receptor binding SET domain protein 2 (NSD2) in an isogenic RCH-ACV NSD2 p.E1099K mutant (9B) (AID 1645876). As to conditions: RCH-ACV NSD2 E1099K (9B) viability, CellTiter-Glo, 72 h; series mostly up to 44.9 µM. In general terms: In qHTS, concentration-response curves come from the screen itself.
`CNC(=O)c1c(I)c(NC(=O)CCCCC(=O)Nc2c(I)c(C(=O)O)c(I)c(C(=O)NC)c2I)c(I)c(C(=O)O)c1I`: the Potency entry was “inactive”.

As for `O=C(Nc1ccc(C(=O)O)c(O)c1)c1ccccc1`, the Potency result is “inactive”.

As to `CCCCCCCCCCCCCCCC(=O)OC(C)C`, the Potency entry was “inactive”.

In the case of `COc1ccc(-c2cc(=S)ss2)cc1`, the Potency entry is “inactive”.

As for `CN(C)CCn1nnnc1SCC1=C(C(=O)O)N2C(=O)[C@@H](NC(=O)Cc3csc(N)n3)[C@H]2SC1`, the Potency entry is “inactive”.

`Cc1ccc(O)c(-n2nc3ccccc3n2)c1`: the Potency result was “inactive”.

On to `O=C(O)/C=C\C(=O)O`, for which the Potency entry was “inactive”.

Turning to `CCCCCCCCCCCCOCCO`, the Potency entry was “inactive”.

`CO[C@@]1(NC(=O)Cc2cccs2)C(=O)N2C(C(=O)O)=C(COC(N)=O)CS[C@@H]21`: the Potency result is “inactive”.

For the molecule `C[N+]1(C)[C@@H]2CC(OC(=O)[C@H](CO)c3ccccc3)C[C@H]1[C@@H]1O[C@@H]12` (some centres not stated), the Potency entry is “inactive”.

As for `COC(=O)C1=C(C)NC(C)=C(C(=O)OCC(C)=O)C1c1ccccc1[N+](=O)[O-]` (configuration not stated), the Potency is 11.9 µM (active).

As to `COc1cc2c3cc1Oc1cc(ccc1O)C[C@@H]1c4c(cc(OC)c(O)c4Oc4ccc(cc4)C[C@@H]3N(C)CC2)CC[N+]1(C)C`, the Potency result is “inactive”.

As for `CC1(C)S[C@@H]2[C@H](NC(=O)[C@H](N)c3ccccc3)C(=O)N2[C@H]1C(=O)O`, the Potency entry was “inactive”.

For `CN1CC(=O)N/C1=N/C(=O)Nc1cccc(Cl)c1`, the Potency result was “inactive”.

As for `Cc1c(N)c(=O)n(-c2ccccc2)n1C`, the Potency entry was “inactive”.

With `COc1ccnc2c1CCCCC2S(=O)c1nc2ccccc2[nH]1` (configuration not stated), the Potency entry was “inactive”.

As to `Nc1nc2ccc([N+](=O)[O-])cc2s1`, the Potency was 21.7 µM (active).

Take `O=C(O)Cc1ccc2c(c1)C(=O)c1ccccc1CO2`: the Potency entry is “inactive”.

On to `CCCCCCCCCCCCCCCCCC(=O)O`, for which the Potency result was “inactive”.

For the molecule `CC(C)(C)c1nnc(NS(=O)(=O)c2ccc(N)cc2)s1`, the Potency entry is “inactive”.

Take `Cc1ccc2c(n1)Oc1ccc(C(C)C(=O)OCC(=O)N(C)C)cc1C2` (configuration not stated): the Potency entry was “inactive”.

For `Nc1cc(-c2ccncc2)c[nH]c1=O`, the Potency result was “inactive”.

In the case of `Nc1ccc(C(=O)O)c(O)c1`, the Potency result is “inactive”.

A short description of another assay: Primary qHTS for inhibitors of nuclear receptor binding SET domain protein 2 (NSD2) in an RCH-ACV wild type WT cells (2C) (AID 1645877). As to conditions: RCH-ACV (leukaemia line) NSD2 WT (2C) viability, CellTiter-Glo, 72 h; series mostly up to 44.9 µM.
`CNC(=O)c1c(I)c(NC(=O)CCCCC(=O)Nc2c(I)c(C(=O)O)c(I)c(C(=O)NC)c2I)c(I)c(C(=O)O)c1I`: the Potency entry was “inactive”.

As to `O=C(Nc1ccc(C(=O)O)c(O)c1)c1ccccc1`, the Potency entry was “inactive”.

For the molecule `CCCCCCCCCCCCCCCC(=O)OC(C)C`, the Potency entry is “inactive”.

For the molecule `COc1ccc(-c2cc(=S)ss2)cc1`, the Potency result is “inactive”.

Turning to `CN(C)CCn1nnnc1SCC1=C(C(=O)O)N2C(=O)[C@@H](NC(=O)Cc3csc(N)n3)[C@H]2SC1`, the Potency result was “inactive”.

Regarding `Cc1ccc(O)c(-n2nc3ccccc3n2)c1`, the Potency result was “inactive”.

For `O=C(O)/C=C\C(=O)O`, the Potency entry is “inactive”.

Turning to `O=Cc1ccc(O)c(O)c1O`, the Potency was 16.8 µM (active).

Turning to `CO[C@@]1(NC(=O)Cc2cccs2)C(=O)N2C(C(=O)O)=C(COC(N)=O)CS[C@@H]21`, the Potency entry is “inactive”.

Turning to `C[N+]1(C)[C@@H]2CC(OC(=O)[C@H](CO)c3ccccc3)C[C@H]1[C@@H]1O[C@@H]12` (some centres not stated), the Potency result is “inactive”.

As for `COC(=O)C1=C(C)NC(C)=C(C(=O)OCC(C)=O)C1c1ccccc1[N+](=O)[O-]` (configuration not stated), the Potency is 11.9 µM (active).

Consider `COc1cc2c3cc1Oc1cc(ccc1O)C[C@@H]1c4c(cc(OC)c(O)c4Oc4ccc(cc4)C[C@@H]3N(C)CC2)CC[N+]1(C)C`, for which the Potency entry is “inactive”.

With `CC1(C)S[C@@H]2[C@H](NC(=O)[C@H](N)c3ccccc3)C(=O)N2[C@H]1C(=O)O`, the Potency result was “inactive”.

With `CN1CC(=O)N/C1=N/C(=O)Nc1cccc(Cl)c1`, the Potency entry was “inactive”.

As for `Cc1c(N)c(=O)n(-c2ccccc2)n1C`, the Potency result was “inactive”.

With `COc1ccnc2c1CCCCC2S(=O)c1nc2ccccc2[nH]1` (configuration not stated), the Potency result was “inactive”.

For the molecule `Nc1nc2ccc([N+](=O)[O-])cc2s1`, the Potency was 19.3 µM (active).

With `O=C(O)Cc1ccc2c(c1)C(=O)c1ccccc1CO2`, the Potency result is “inactive”.

With `CCCCCCCCCCCCCCCCCC(=O)O`, the Potency result is “inactive”.

Regarding `CC(C)(C)c1nnc(NS(=O)(=O)c2ccc(N)cc2)s1`, the Potency entry is “inactive”.

As to `O=C(O)Cc1ccc(-c2ccccc2)cc1`, the Potency result was “inactive”.

Turning to `Cc1ccc2c(n1)Oc1ccc(C(C)C(=O)OCC(=O)N(C)C)cc1C2` (configuration not stated), the Potency entry was “inactive”.

As for `Nc1cc(-c2ccncc2)c[nH]c1=O`, the Potency result was “inactive”.

As for `Nc1ccc(C(=O)O)c(O)c1`, the Potency result is “inactive”.
